Pf Dd2 growth – Plasmodium falciparum Dd2 growth inhibition; P. falciparum Dd2 growth, SYBR Green, 72 h; Potency, µM (series often up to 28.9 µM), inactives show top-dose activity, negative = inhibition, actives largely listed as inhibitors; 120,000 tested, 4.3% active; active means well fitted inhibition curve with a large enough effect;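 further: plate controls were DMSO vehicle for no effect and reference drug for full effect; nearly all actives have a fitted effect of over 65% in size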
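Infected erythrocytes (Dd2, 0.3% parasitemia, 2.5% hematocrit final) are added to compound in RPMI-1640/Albumax II medium, grown 72 h at 37C in low oxygen, then lysed with saponin/Triton-X containing SYBR Green and read by fluorescence.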
An asterisk follows results filed as active; i = inactive; [ ] = remark or other dose. This excerpt belongs to a sample that is enriched for hits. Potency means the concentration at half of the fitted maximal effect.

SMILES	Pf Dd2 growth
NC(=O)CCNC(=O)C1=C[C@@H](NC(=O)Nc2cccc(F)c2)[C@@H](O)[C@H](O)C1	-22.6%[44.1 µM]
CC(C)c1nc2c(NC(=O)c3cccc(Br)c3)cccn2n1	3.16µM*
C[C@]1(CO)[C@H]2Cc3sc(NC(=O)c4ccco4)nc3[C@@H](CC(=O)Nc3ccccc3)[C@]2(C)CC[C@H]1O	7.08µM*
CN1C(=O)C2(CCN(Cc3cncs3)C2)c2ccccc21 (configuration not stated)	i
CN(C)C[C@@H]1CN(C2CCOCC2)C[C@H]1NC(=O)C1CC1	i
CN(C)Cc1nnc(C2CC(NC(=O)c3ccn(C)c(=O)c3)C2)n1C (configuration not stated)	-8.3%
CC(=O)Nc1nc2n(n1)C(c1ccc(F)cc1)C=C(c1ccc(Cl)cc1)N2 (configuration not stated)	10µM*
C[C@]1(O)CCN(C(=O)c2cn(C3CCC(N)CC3)nn2)C[C@@H]1O (some centres not stated)	-10.7%
CC(C)C1CN(c2ccc(C#N)cn2)CCC(=O)N1Cc1ccc(F)cc1 (configuration not stated)	-14.3%
COc1cccc(CN2CCNC(=O)C2CC(=O)N2CCNC(=O)C2)c1OC (configuration not stated)	10.4%
COc1ccccc1CNC(=O)C1(CCO)CCN(Cc2ccccc2)C1 (configuration not stated)	i
Cc1ccc(C(=O)N2CCN(C3CCN(CCc4ccccc4)C3=O)CC2)cc1F (configuration not stated)	10µM*
CCCCCN1C(C(=O)c2ccccc2)=C(NC(=O)c2ccc(OC)c(OC)c2)c2ccccc2S1(=O)=O	89.2%
O=C1CC(c2ccccc2)N(C(=O)CNC(=O)c2cccs2)CCCCCN1 (configuration not stated)	13.1%
CCNC(=O)c1cccc2c1CCN2C(=O)Nc1ccc(C)cc1	i
Cc1cccc(C(=O)N2CCCC(c3noc(-c4cc5c(=O)[nH]c(C)cn5n4)n3)C2)c1 (configuration not stated)	5.62µM*
CCc1ccc(C(=O)N2CCN(C(=O)c3nnn4c3COC(c3ccc(F)cc3)C4)CC2)cc1 (configuration not stated)	-5.9%
CCC1(C(=O)Nc2cccc(OC)c2)CCCCC(=O)N1 (configuration not stated)	14.1%
COc1ccc(NC(C)=O)cc1NC(=O)Cn1nc2c(cc1=O)CCCC2	-8.9%
CCc1nc2c(c(-c3ccc(Cl)cc3)n1)CN(Cc1ccsc1)CC2	5.01µM*
CC(C)N1CC2CCC(C1)N2Cc1cccc(C#N)c1	-8.4%[44.1 µM]
CCN(CC)Cc1cnc2c(C(=O)NCCc3cccs3)cnn2c1	-20.5%
Cc1ccc(C(=O)NC2CCN(c3cc(C(F)(F)F)nc(C)n3)CC2)cc1	i
O=C(c1ccc(Cl)cc1)N1CC2(CCCN2Cc2ccc(C(F)(F)F)cc2)Cc2ccccc21 (configuration not stated)	10µM*
Cc1ccc(S(=O)(=O)c2cn(CC(=O)Nc3ccc(Cl)cc3)c3ccc(F)cc3c2=O)cc1C	i
SMILES	Pf Dd2 growth
CCn1ccc(C(=O)N2C[C@@H](COC)[C@H](c3nc(C4CC4)no3)C2)n1	i
CC(C)(N)C(=O)N1CCCC(N2CCN(c3cccc(C(F)(F)F)c3)CC2)C1 (configuration not stated)	-0.9%
COc1cccc(C(=O)Nc2ccccc2-c2nnc(-c3cccc(OC)c3)o2)c1	i
Cn1ncc(N2CCN(CC3(O)CCCNC3)CC2)cc1=O (configuration not stated)	-2.7%
COc1cc(CN2CCC(C)(NC(C)=O)CC2)cc(-c2ccccc2)c1	i
O=C(CCC[C@@H]1[C@H]2CCCN3CCC[C@@H](CN1C(=O)c1cc(F)ccc1F)[C@@H]23)N1CCOCC1	-4.1%
O=C(Nc1ccc([C@H]2OCC(=O)N(Cc3ccc(F)cc3)[C@@H]2CO)cc1)C1CCC1	i
O=C1Nc2ccccc2CC12CCN(Cc1cncs1)CC2	i
COC(=O)[C@H]1CN(C(=O)c2cccnc2)CCN1C(=O)N1CCOCC1	16.4%[44.1 µM]
Cn1cccc1CN1CCC2(Cc3ccccc3CNC2=O)C1 (configuration not stated)	-24.5%
O=C(c1c(OCC2CC2)cc(=O)n2c1CCOCC2)N1CCc2ccccc2C1	-0.4%
Cc1ccc(CNC(=O)CN2C(=O)NC(c3ccccc3Cl)C3=C2COC3=O)cc1 (configuration not stated)	i
O=C(NCc1nnc2n1C(C(=O)N1CCN(c3ncccn3)CC1)CC2)c1cccnc1 (configuration not stated)	17.1%
Cc1ccc(CNC(=O)c2nnn3cc(-c4ccc(F)cc4)[nH]c(=O)c23)cc1	-3.9%
O=C(NCCCN1CCN(c2ccccc2F)CC1)c1ccc2nc(CCc3ccccc3)oc2c1	11.2µM*
CCCCn1cc(S(=O)(=O)c2ccc(OC)cc2)c(=O)c2cc(CC)ccc21	-21.2%
O=C(c1ccc(-c2ccc(N3CCCCCC3)nc2)cc1)N1CCCC1	-10.0%
CC(=O)NCCNC(=O)C1CCCN(S(=O)(=O)c2ccccc2)CCC(=O)NCC1 (configuration not stated)	24.2%
Cc1ccc(CN2CCCN(S(C)(=O)=O)C(c3ccccc3)CC(=O)NCC2)o1 (configuration not stated)	i
CCCN1CCN(CCCNC(=O)c2cc3c(Cl)nc4ccccc4c3s2)CC1	10µM*
CN1Cc2ccccc2NC(=O)C12CCNC2 (configuration not stated)	10.2%[44.1 µM]
Cc1ccccc1C(=O)Nc1ccc2nc(N3CCCCC3)cc(C)c2c1	i
O=C(Nc1ccccc1)Nc1ccc(=O)n2c1[C@@H]1C[C@@H](CN(C(=O)Nc3ccc(F)cc3)C1)C2	3.7%
CC(=O)c1cc(CN2CCCC(C(=O)c3cccc(OC(C)C)c3)C2)cs1 (configuration not stated)	-13.2%
O=c1[nH]c2cccnc2n1C1CC1	-19.4%[44.1 µM]
SMILES	Pf Dd2 growth
COc1ccc(-c2noc(CSc3nnc(C)n3-c3ccc(C)cc3)n2)cc1OC	-10.4%
COCCN1C(=O)c2ccccc2C(C(=O)Nc2nc(C)c(C)s2)C12CCCC2 (configuration not stated)	7.94µM*
Cc1cc(=O)n(CC(=O)Nc2ccccc2F)c(-c2ccc(Cl)cc2)n1	-103.8%
COc1cc(-c2nc(-c3c(C)noc3C)cc3[nH]c(C)cc23)ccn1	i
Cc1ccccc1-c1nc(N2CCOCC2)cc2c1CN(Cc1ccccc1)C2=O	61.5%[44.1 µM]
CCN(CC)C[C@H]1O[C@H](Cc2cc(-c3ccc(F)cc3)on2)CC[C@@H]1O	7.08µM*
CCCCCCOc1ccc(C2C(=O)N(C3CCCCC3)CC(=O)N2CCCC)cc1 (configuration not stated)	8.91µM*
Clc1ccccc1CNC1(Cc2cc(-c3ccccc3)on2)COC1	8.2%[44.1 µM]
Cc1cnc(C(=O)N[C@@H]2CCC[C@@H]2C(=O)NCCC2=CCCCC2)cn1	-9.2%
CN(Cc1cc(-c2cccs2)n[nH]1)C(=O)c1cn(CCN)nn1	-5.1%
O=C1CCC(C(=O)N(CC2CCN(Cc3ccccc3F)CC2)CC2CCCO2)=NN1 (configuration not stated)	-2.0%
COc1ccc(C(=O)N2CCC(Oc3ccc(-c4noc(-c5ccccc5)n4)cc3)C2)cn1 (configuration not stated)	i[5.79 µM]
CCCn1cc(-c2ccncc2)cc1C(=O)NCc1ccc(OC)cc1	i

Compound activity: PubChem BioAssay, National Center for Advancing Translational Sciences (NCATS)
